Inconclusive results are not listed. Calls of active or inactive are those of the source. Unless noted, the call rests on the fitted dose curve.
Assays:
[1] = Nuclear factor erythroid 2-related factor 2/antioxidant responsive element (Nrf2/ARE) small molecule agonists: qHTS cell viability counter screen in human keratinocytes (AID 1919968; active means well fitted curve in the direction sought with a large enough effect in the repeat runs; an effect the other way counts as inactive or inconclusive; further: nearly all actives have a fitted effect of over 55% in size)
In short: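 Viability counter-screen: KeratinoSens reporter cells, DMSO-delivered compounds, 23 h at 37 C, CellTiter-Fluor fluorescence.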

[2] = Nuclear factor erythroid 2-related factor 2/antioxidant responsive element (Nrf2/ARE) small molecule agonists: luciferase reporter gene qHTS assay in human keratinocytes (AID 1919969); further: nearly all actives have a fitted effect of over 35% in size; further: potency means the concentration at half of the fitted maximal effect
[3] = G protein-coupled receptor (GPCR) small molecule agonists, calcium flux assay: HEK293 wild type cell line counter screen (AID 1920065)
In short: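 In this agonist-mode screen, ATP is the positive control and DMSO the vehicle. Cells grow 18 h before a 1 h dye incubation at 37 C; signal is taken at Ex/Em 480/540 over 3 min.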

[4] = p53 small molecule agonists, cell-based qHTS assay with rat liver microsomes (AID 1963578)
In short: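 p53RE-bla cells were exposed to compounds together with rat liver microsomes (0.5 mg/mL final) and NADPH (0.5 mg/mL final) for 16 h at 37 C, then read by LiveBLAzer beta-lactamase fluorescence after 2 h at room temperature.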

[5] = p53 small molecule agonists, cell-based qHTS assay with human liver microsomes: qHTS cell viability counter screen (AID 1963579); further: nearly all actives have a fitted effect of over 45% in size
In short: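 p53RE-bla cells (4,000/well) were pre-incubated 5 h at 37 C, then given compounds in DMSO plus human liver microsomes (0.5 mg/mL final) and NADPH (0.5 mg/mL final) for 16 h at 37 C. Viability was read by CellTiter-Glo luminescence.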

[6] = p53 small molecule agonists, cell-based qHTS assay: qHTS cell viability counter screen (AID 1963581); further: nearly all actives have a fitted effect of over 45% in size
In short: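 Compounds are pinned onto HCT-116 p53RE-bla cells and left 16 h at 37 C. Following the reporter FRET read, ATP is quantified by CellTiter-Glo luminescence after 30 min at room temperature.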

[7] = p53 small molecule agonists, cell-based qHTS assay (AID 1963582; active means well fitted activation curve with a large enough effect in the signal ratio in the repeat runs, not every such curve was filed as active; the % refers to the signal ratio)
In short: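 Agonist activity was scored from beta-lactamase FRET fluorescence in p53RE-bla cells treated 16 h at 37 C with compounds in DMSO, substrate incubation being 2 h at room temperature.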

[8] = cAMP Responsive Elements (CRE) small molecule antagonists, cell-based qHTS assay (AID 1963591; active means well fitted inhibition curve with a large enough effect in the signal ratio in the repeat runs, not every such curve was filed as active; the % refers to the signal ratio)
In short: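 qHTS in CRE-bla HEK 293T cells: compound in DMSO, then 0.25 uM NKH477 (final), 3 h at 37 °C/5% CO2; beta-lactamase FRET read-out after 2 h substrate incubation.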

[9] = biological target: Beta-2 adrenergic receptor (Homo sapiens) (UniProt P07550); experiment: Adrenergic beta2 receptor (ADRB2) small molecule antagonists, cell-based qHTS assay (AID 1963592); further: series mostly up to about 92 µM; nearly all actives have a fitted effect of over 50% in size
Sequence of Beta-2 adrenergic receptor (Homo sapiens) (P07550 whole entry, looked up): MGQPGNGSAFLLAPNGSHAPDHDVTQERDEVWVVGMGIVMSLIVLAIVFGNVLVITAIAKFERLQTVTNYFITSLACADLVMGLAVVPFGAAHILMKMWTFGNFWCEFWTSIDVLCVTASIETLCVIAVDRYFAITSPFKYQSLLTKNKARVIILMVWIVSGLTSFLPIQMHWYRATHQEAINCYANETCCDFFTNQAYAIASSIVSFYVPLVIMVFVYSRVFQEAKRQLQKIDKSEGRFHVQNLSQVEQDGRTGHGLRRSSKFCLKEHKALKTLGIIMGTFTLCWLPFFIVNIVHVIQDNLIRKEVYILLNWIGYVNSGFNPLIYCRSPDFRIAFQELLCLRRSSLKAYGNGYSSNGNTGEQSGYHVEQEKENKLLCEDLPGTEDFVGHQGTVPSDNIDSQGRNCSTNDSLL
In short: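 Cells (CHO, stable ADRB2 overexpression) incubated 18-20hr at 37C; compounds added from DMSO; agonist mix (1nM isoproterenol, 100uM IBMX, 25uM Ro-20-1724) added; 0.5hr RT; d2-cAMP and anti-cAMP-cryptate added; 1hr RT; 665/615 nm read.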

[10] = biological target: D(2) dopamine receptor (Homo sapiens) (UniProt P14416); experiment: Dopamine D2 receptor (DRD2) small molecule agonists, cell-based qHTS assay (AID 1963594); further: nearly all actives have a fitted effect of over 35% in size
Sequence of D(2) dopamine receptor (Homo sapiens) (P14416 whole entry, looked up): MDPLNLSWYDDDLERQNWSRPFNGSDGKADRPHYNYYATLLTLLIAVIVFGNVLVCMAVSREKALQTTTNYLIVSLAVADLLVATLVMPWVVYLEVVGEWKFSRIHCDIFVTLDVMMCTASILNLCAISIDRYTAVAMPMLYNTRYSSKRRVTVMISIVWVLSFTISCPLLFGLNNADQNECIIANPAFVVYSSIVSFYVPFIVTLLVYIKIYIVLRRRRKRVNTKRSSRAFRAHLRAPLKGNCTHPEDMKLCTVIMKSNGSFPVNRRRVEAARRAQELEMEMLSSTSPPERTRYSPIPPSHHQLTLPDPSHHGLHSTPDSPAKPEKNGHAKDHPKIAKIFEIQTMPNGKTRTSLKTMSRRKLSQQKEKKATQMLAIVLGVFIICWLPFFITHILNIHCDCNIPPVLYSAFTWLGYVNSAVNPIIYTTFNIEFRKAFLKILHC
In short: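 HEK293 cells stably expressing human DRD2, pre-treated with PDE inhibitor Ro20-1724 (0.1 mM final) and compound 10 min at room temperature, then stimulated with NKH477 (200nM […]) for 30 min. cAMP read by HTRF (665/620 nm).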

[11] = biological target: KiSS-1 receptor (Homo sapiens) (UniProt Q969F8); experiment: Human kisspeptin (KISS1R) small molecule agonists, calcium flux assay in KISS1R-HEK293 cells (AID 1920064; active means well fitted curve in the direction sought with a large enough effect in the repeat runs; an effect the other way counts as inactive or inconclusive)
Sequence of KiSS-1 receptor (Homo sapiens) (Q969F8 whole entry, looked up): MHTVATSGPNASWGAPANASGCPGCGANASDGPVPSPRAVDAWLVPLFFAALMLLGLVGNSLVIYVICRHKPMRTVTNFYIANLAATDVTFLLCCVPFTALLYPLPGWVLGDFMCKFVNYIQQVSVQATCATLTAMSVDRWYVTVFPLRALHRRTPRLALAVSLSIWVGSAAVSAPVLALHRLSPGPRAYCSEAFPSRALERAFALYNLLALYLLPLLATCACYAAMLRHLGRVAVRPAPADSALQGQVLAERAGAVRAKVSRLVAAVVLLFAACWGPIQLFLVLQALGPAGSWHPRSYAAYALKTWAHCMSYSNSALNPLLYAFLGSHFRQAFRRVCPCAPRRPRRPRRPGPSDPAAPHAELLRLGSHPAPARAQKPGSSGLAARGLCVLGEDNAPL
In short: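 Intracellular calcium mobilization in KISS1R-HEK293 cells was recorded by fluorescence (Ex/Em 480/540) for 3 min following compound addition to cells pre-loaded 1 h with calcium dye.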

[12] = p53 small molecule agonists, cell-based qHTS assay with human liver microsomes (AID 1963577)
In short: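 p53RE-bla reporter cells were pre-incubated 5 h at 37 C, then treated with compounds plus human liver microsomes (0.5 mg/mL final) and NADPH (0.5 mg/mL final) for 16 h at 37 C. Beta-lactamase activity was read by LiveBLAzer fluorescence after 2 h at room temperature.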

[13] = p53 small molecule agonists, cell-based qHTS assay with rat liver microsomes: qHTS cell viability counter screen (AID 1963580); further: nearly all actives have a fitted effect of over 45% in size
In short: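 p53RE-bla HCT-116 cells were exposed 16 h at 37 C to compounds with rat liver microsomes (0.5 mg/mL) and NADPH (0.5 mg/mL). Viability was measured in the same wells as ATP content by CellTiter-Glo luminescence.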

[14] = biological target: 5-hydroxytryptamine receptor 2A (Homo sapiens) (UniProt P28223); experiment: 5-hydroxytryptamine receptor 2A (HTR2A) small molecule antagonists, cell-based qHTS assay (AID 1963586); further: nearly all actives have a fitted effect of over 45% in size
Sequence of 5-hydroxytryptamine receptor 2A (Homo sapiens) (P28223 whole entry, looked up): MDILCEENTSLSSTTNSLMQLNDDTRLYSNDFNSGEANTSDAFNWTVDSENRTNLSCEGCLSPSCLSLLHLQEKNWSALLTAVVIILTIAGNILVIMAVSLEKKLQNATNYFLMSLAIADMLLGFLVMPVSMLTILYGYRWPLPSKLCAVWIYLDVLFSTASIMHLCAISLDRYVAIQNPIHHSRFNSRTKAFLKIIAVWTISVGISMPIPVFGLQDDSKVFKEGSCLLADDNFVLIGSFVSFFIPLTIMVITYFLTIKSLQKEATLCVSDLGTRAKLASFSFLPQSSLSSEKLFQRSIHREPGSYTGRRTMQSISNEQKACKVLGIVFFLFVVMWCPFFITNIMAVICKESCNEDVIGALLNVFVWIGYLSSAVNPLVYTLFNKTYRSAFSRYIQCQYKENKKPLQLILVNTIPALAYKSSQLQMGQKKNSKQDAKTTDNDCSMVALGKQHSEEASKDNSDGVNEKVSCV
In short: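 Antagonist-mode intracellular calcium assay: DOI (4 nM) added after 5 min compound pre-incubation at room temperature to dye-loaded HTR2A-CHO cells. Fluorescence followed for 3 min, sampled every second.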

[15] = biological target: Muscarinic acetylcholine receptor M1 (Homo sapiens) (UniProt P11229); experiment: Cholinergic receptor muscarinic 1 (CHRM1) small molecule antagonists, cell-based qHTS assay (AID 1963588); further: nearly all actives have a fitted effect of over 40% in size
Sequence of Muscarinic acetylcholine receptor M1 (Homo sapiens) (P11229 whole entry, looked up): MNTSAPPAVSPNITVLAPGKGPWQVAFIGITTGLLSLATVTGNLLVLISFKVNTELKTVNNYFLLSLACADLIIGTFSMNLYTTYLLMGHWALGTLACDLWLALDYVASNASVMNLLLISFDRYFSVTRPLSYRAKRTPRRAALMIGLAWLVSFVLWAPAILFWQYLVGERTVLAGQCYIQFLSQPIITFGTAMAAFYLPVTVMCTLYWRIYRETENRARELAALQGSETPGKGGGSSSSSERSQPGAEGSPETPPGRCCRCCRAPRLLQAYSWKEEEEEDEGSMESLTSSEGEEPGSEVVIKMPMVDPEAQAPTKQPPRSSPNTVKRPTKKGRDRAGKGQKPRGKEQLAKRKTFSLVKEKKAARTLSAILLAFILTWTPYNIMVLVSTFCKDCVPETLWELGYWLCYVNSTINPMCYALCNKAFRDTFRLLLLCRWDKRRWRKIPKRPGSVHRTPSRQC
In short: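 CHRM1-CHO calcium-flux assay, antagonist mode. Cells were seeded 18 h, dye-loaded 1 h at 37 C and given compound for 5 min at RT, then acetylcholine was added at 50nM. FDSS fluorescence was read 3 min; 15 concentrations, three runs.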

[16] = biological target: Muscarinic acetylcholine receptor M1 (Homo sapiens) (UniProt P11229); experiment: Cholinergic receptor muscarinic 1 (CHRM1) small molecule agonists, cell-based qHTS assay (AID 1963589); further: nearly all actives have a fitted effect of over 35% in size
In short: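 Stable CHRM1-CHO cells (human receptor) were incubated 18 h, dye-loaded for 1 h at 37 C and exposed to test compounds for agonist activity, with calcium-dependent fluorescence followed kinetically.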

[17] = biological target: D(2) dopamine receptor (Homo sapiens) (UniProt P14416); experiment: Dopamine D2 receptor (DRD2) small molecule antagonists, cell-based qHTS assay (AID 1963595; active means well fitted inhibition curve with a large enough effect in the signal ratio in the repeat runs, with a control signal flat; the % refers to the signal ratio; further: potency means the concentration at half of the fitted maximal effect)
In short: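 HTRF cAMP read-out at 665 and 620 nm emission (340 nm excitation). Antagonist mode: compounds were tested against 12 nM quinpirole in DRD2-HEK293 cells, with 200 nM NKH477 raising cAMP and 0.1 mM Ro20-1724 blocking its breakdown.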

[18] = biological target: 5-hydroxytryptamine receptor 2A (Homo sapiens) (UniProt P28223); experiment: 5-hydroxytryptamine receptor 2A (HTR2A) small molecule agonists, cell-based qHTS assay (AID 1963587); further: nearly all actives have a fitted effect of over 30% in size
In short: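 CHO cells stably expressing human HTR2A, plated 18 h, loaded with calcium dye 1 h at 37 C. Agonist mode: compounds added and intracellular calcium fluorescence recorded kinetically for 2 min at 1 sec intervals.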

[19] = cAMP Responsive Elements (CRE) small molecule agonists, cell-based qHTS assay (AID 1963590)
In short: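 FRET-based beta-lactamase readout (LiveBLAzer B/G, 2 h RT) quantified CRE activation in HEK 293T CRE-bla cells after 3 h treatment with DMSO-dissolved compounds.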

[20] = biological target: Beta-2 adrenergic receptor (Homo sapiens) (UniProt P07550); experiment: Adrenergic beta2 receptor (ADRB2) small molecule agonists, cell-based qHTS assay (AID 1963593);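 further: CHO cells stably overexpressing human ADRB2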
In short: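 CHO cells stably over-expressing ADRB2 were plated overnight at 37C, then dosed with compounds plus a stimulation mix containing 100uM IBMX and 25uM Ro-20-1724 for 0.5hr at room temperature. cAMP was measured by HTRF competition, 1hr.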
On the % scale 0 is the no-effect control and ±100 the full control effect.

CC(O)(CS(=O)(=O)c1ccc(F)cc1)C(=O)Nc1ccc(C#N)c(C(F)(F)F)c1 (centres undefined)
inactive: Potency [1] | Potency [2] | Potency [3] | Potency [4] | Potency [5] | Potency [6] | Potency [7] | Potency [8] | Potency [9] | Potency [10]

c1ccc(C2CC2)c(OCC2=NCCN2)c1
active: Potency [17] 8.41 µM
inactive: Potency [1] | Potency [2] | Potency [11] | Potency [3] | Potency [12] | Potency [4] | Potency [5] | Potency [13] | Potency [6] | Potency [14] | Potency [15] | Potency [16] | Potency [9] | Potency [10]

CCC(C)Nc1c([N+](=O)[O-])cc(C(C)(C)C)cc1[N+](=O)[O-] (centres undefined)
active: Potency [2] 54.5 µM
inactive: Potency [1] | Potency [3] | Potency [5] | Potency [13] | Potency [6] | Potency [14] | Potency [18] | Potency [15] | Potency [16] | Potency [19] | Potency [8] | Potency [9] | Potency [10] | Potency [17]

[Cl][Sn]([Cl])([Cl])[Cl]
inactive: Potency [1] | Potency [2] | Potency [11] | Potency [3] | Potency [12] | Potency [4] | Potency [5] | Potency [13] | Potency [6] | Potency [7] | Potency [14] | Potency [18] | Potency [15] | Potency [16] | Potency [19] | Potency [8] | Potency [10] | Potency [17]

CCOP(=S)(OCC)SCSc1ccc(Cl)cc1
inactive: Potency [1] | Potency [2] | Potency [3] | Potency [5] | Potency [13] | Potency [6] | Potency [14] | Potency [18] | Potency [15] | Potency [16] | Potency [19] | Potency [9] | Potency [20] | Potency [10] | Potency [17]

Nc1c(Br)cc(Br)c2c1C(=O)c1ccccc1C2=O
inactive: activity change, negative = cytotoxicity [1] -10.3% [at 19 µM] | activity, positive = activation [2] 4.98% [at 19 µM] | activation [3] 0.165% [at 11.8 µM] | activity change, negative = cytotoxicity [13] -8.42% [at 13.5 µM] | activity change, negative = cytotoxicity [6] 13.4% [at 13.5 µM] | activity, negative = inhibition [14] 6.3% [at 12.7 µM] | activation [18] -1.81% [at 15.9 µM] | activity, negative = inhibition [15] -4.93% [at 12.6 µM] | activation [16] -0.118% [at 15.8 µM] | activation [19] -1.39% [at 19 µM] | activity change, negative = inhibition [9] 17.4% [at 19 µM] | activation [10] -0.116% [at 19 µM] | activity change, negative = inhibition [17] 9% [at 18.9 µM]

C#CC(C)(C)O
inactive: Potency [1] | Potency [2] | Potency [3] | Potency [5] | Potency [13] | Potency [6] | Potency [14] | Potency [18] | Potency [15] | Potency [16] | Potency [19] | Potency [9] | Potency [20] | Potency [10]

Clc1cc2c(cc1Cl)Oc1cc(Cl)c(Cl)cc1O2
inactive: activity change, negative = cytotoxicity [1] 5.41% [at 0.349 µM] | activity, positive = activation [2] 4.08% [at 0.349 µM] | activation [11] -3.37% [at 0.29 µM] | activation [3] 0.634% [at 0.217 µM] | activation [12] 0.165% [at 0.249 µM] | activation [4] -1.51% [at 0.249 µM] | activity change, negative = cytotoxicity [5] -6.87% [at 0.249 µM] | activity change, negative = cytotoxicity [13] 0.149% [at 0.249 µM] | activity change, negative = cytotoxicity [6] 1.19% [at 0.249 µM] | activation [7] 1.03% [at 0.249 µM] | activation [19] 0.0128% [at 0.349 µM] | activity change, negative = inhibition [8] -0.651% [at 0.349 µM] | activation [10] 0.882% [at 0.349 µM] | activity change, negative = inhibition [17] -6.33% [at 0.348 µM]

From PubChem BioAssay (Tox21)
